# Screen size: about 69,000 compounds; about 8,600 (12%) showed an effect of 50% or more. The list comes from a sample in which strong results are over-represented; it also holds similar structures and randomly drawn compounds.
# System: Plasmodium berghei
# Experiment: Screen against P. berghei liver stage (PbLuc), transformed with Luciferase, at 10uM
# Assay type: functional, HepG2
# Conditions: tested at 10 uM
row,Compound,INHIBITION [%]
1,C[C@@H]1CN(C(=O)C2CCOCC2)C[C@]12CCN(c1cccnc1)C2=O,18.5
2,Cc1nc(N(C)CCCc2nccn2C)c2nc(C)oc2n1,-26.7
3,CC(C)[C@H]1CN(C(=O)CC2CCC2)C[C@@H]1N(C)C,3.06
4,CN1CC(C(=O)NCc2cccnc2OCC(F)(F)F)CC1=O (configuration not stated),44.9
5,Cn1cc(CN2CCn3cc(Cn4cccn4)nc3C2)cn1,-6.23
6,COc1cc(N2C[C@@H]3COC[C@]3(COc3ccc(C#N)cn3)C2)ncn1,71.1
7,O=C(CO[C@@H]1CC[C@H]2[C@H]1OCCN2CC1CCOCC1)N1CCCC1,11.9
8,Cc1nccn1C1CCCN(C(=O)CCOCC(F)(F)F)C1 (configuration not stated),1.15
9,C[C@@H]1CN(C(=O)c2cccn2C)C[C@]12CCN(c1ccsc1)C2=O,8.93
10,Cc1ccc(C(=O)N2CCCC(CNS(C)(=O)=O)C2)o1 (configuration not stated),26.4
11,COCCN1CC[C@@H]2O[C@@H](COCC(=O)N3CCCC3)CC[C@@H]21,-23.2
12,CCC(=O)Nc1ccc(C(C)Nc2nc3c(cnn3C)c(=O)[nH]2)cc1 (configuration not stated),28.7
13,CCc1nc(CCNC(=O)C2CCOC2)sc1C (configuration not stated),56.8
14,CCOCC(O)CN1CCN(C(=O)c2ccsc2)CC1 (configuration not stated),43.4
15,COc1ccc(NC(=O)N(C)Cc2ccco2)cn1,0.705
16,O=C1CC(c2ccncc2)C2(CCN(C(=O)c3cccc(F)c3)CC2)N1 (configuration not stated),11.3
17,CCN(CC)C1CCN(c2ncnc3c2CCN(C(=O)C2CC2)C3)C1 (configuration not stated),64.5
18,Cc1ccc(C(=O)N2CC[C@H](Oc3cccnc3C)[C@@H](O)CC2)s1,44.1
19,Nc1nccnc1C1CN(Cc2ccc(OCC(=O)O)cc2)CCO1 (configuration not stated),-22.5
20,CC(NCc1ccc(OCC(N)=O)cc1)c1ccc(Cl)cc1Cl (configuration not stated),32.2
21,CN(C)[C@H]1CCCCN(C(=O)COCc2nc3cc(F)ccc3[nH]2)C1,51.3
22,CCCOCC(=O)NS(=O)(=O)c1ccc2c(c1)OCCO2,18.2
23,CNS(=O)(=O)c1ccc(CNC(=O)NCC2CCCO2)cc1 (configuration not stated),0.932
24,Cc1nn(CC(O)CN2CCc3ccccc3C2)c(=O)c(C#N)c1C (configuration not stated),-1.75
25,CC(Cn1ccnc1)NC(=O)N1CCN(Cc2ccsc2)CC1 (configuration not stated),31.9

row,Compound,INHIBITION [%]
1,Cn1cc(CC2CCN(C(=O)NCc3cccc(C#N)c3)C2)cn1 (configuration not stated),8.55
2,CN(C)C1CC2(CCN(C(=O)NC3CC3)CC2)c2ccccc21 (configuration not stated),61.1
3,CNC(=O)[C@@H]1CC[C@@H]2[C@@H](CCN2C(=O)N(C)C)O1,58.5
4,Cc1ccc2cc(C(=O)N3CCCN(C)CC3)ccc2n1,48
5,CN(C)c1nc(CNC(=O)N[C@H](CO)c2ccccc2)cs1,-42
6,CN(CCS(C)(=O)=O)C1CCCN(Cc2noc(C3CC3)n2)C1 (configuration not stated),47.3
7,Cc1nccc(-c2cccc(NCC(=O)N3CCCCCCC3)c2)n1,18.9
8,O=C(O)[C@@H]1OCC(=O)N(Cc2cccc(Cl)c2)[C@@H]1c1ccccc1,-25.3
9,Cc1cnn(CC2CN(Cc3nccn3CC(F)(F)F)CCO2)c1 (configuration not stated),29.7
10,CN1CC[C@H](N(Cc2ccccc2)CC2CC2)C[C@H](O)C1,23.7
11,O=c1c2sccc2nc2n1CCN(Cc1ccccc1C(F)(F)F)CC2,92.9
12,Cc1nc(CN2CCCN(C(=O)c3sccc3C#N)CC2)cs1,-27.8
13,COCCCN1C(=O)CC[C@H]2CN(c3cc(C(N)=O)ccn3)CC[C@H]21,24.9
14,CC(=O)N(Cc1noc(C)n1)C1CCN(Cc2ccon2)C1 (configuration not stated),65.5
15,O=S(=O)(NC1=NCN(CCc2cccs2)CN1)c1ccc(Cl)cc1,17
16,Cc1cc(C(=O)NCc2c(C)nn(C)c2C)nc(N2CCCC2)n1,-31.4
17,N#Cc1cccc(CN2C[C@@H](NC(=O)C3CC3)[C@H]3OCCC[C@H]32)c1,42
18,CC(C)=CCC/C(C)=C/CN1CCN(C)C2(CCNC(=O)CC2)C1 (configuration not stated),67.5
19,CN(C)CCN1C(=O)CCC12CCCN(C(=O)c1cccnc1)CC2 (configuration not stated),-38.1
20,CN1CCN(CCC(F)(F)C(F)F)CC12CCNC(=O)CC2 (configuration not stated),49.9
21,CCCS(=O)(=O)N1CCC2(CN(c3ccsc3)C(=O)CN2C)C1 (configuration not stated),-24.2
22,CCOCCCNc1cc(C)nn2cnnc12,25.3
23,CCCN1CCC(CC(=O)N[C@H](C(=O)O)c2cccc(F)c2F)CC1,53
24,COCCN1C(=O)[C@]2(CC[C@@H]3CN(Cc4ccccc4F)C[C@@H]32)N=C1C,14.9
25,CC(C)c1nnc2n1CC(CNc1cnc3ccccc3n1)CC2 (configuration not stated),43.4

row,Compound,INHIBITION [%]
1,CC(C)c1noc(CCCC(=O)N2CCC(Cc3cccnc3)CC2)n1,27.1
2,CC(C)(C)NCc1nn(Cc2ccccc2)nc1-c1ccccc1,45.8
3,COCCN1CCOCC12CCN(Cc1ccn(C)n1)CC2,34.6
4,CC1=Nc2c(c(O)nn2C(C)C)C(c2cn(C)nc2C)S1 (configuration not stated),33.3
5,COc1cccc(C(O)CN2CCN(C(=O)CCC(C)C)CC2)c1 (configuration not stated),55.4
6,CNC(=O)C1(c2cnccn2)CCCN1C(=O)c1cccc(F)c1 (configuration not stated),1.5
7,CCOCCCNCc1cc(O)c2cc(C)ccc2n1,0.672
8,CN(C)C(=O)c1ccccc1NC(=O)N[C@@H]1c2ccccc2C[C@@H]1O,48.9
9,O=C([C@H]1C[C@@H]2CCN(C3CCOCC3)C[C@H]2O1)N1CCCC1,51
10,CCCc1nc(N2CCCCCC2)c2c(n1)c(C)nn2CC,78.4
11,CC(=O)Nc1ccc(CNCC(O)c2ccc(Cl)cc2)cc1 (configuration not stated),45.7
12,CCn1cnnc1CNc1nc(C)nc2scc(CC(C)C)c12,44.3
13,CNC(=O)c1cn[nH]c1C1(C)CCCN(Cc2nccn2C(C)C)C1 (configuration not stated),46
14,Fc1cc(CNCCn2cccn2)ccc1-n1cncn1,50.8
15,CN(Cc1ccco1)C(=O)c1ccc(=O)n(C)c1,55.4
16,CCc1nc(C2CCCN2C(=O)c2ccc3c(c2)nc(C)n3C)no1 (configuration not stated),-8.3
17,Cc1nn(C2CCS(=O)(=O)C2)c(O)c1Cc1cccc(Cl)c1 (configuration not stated),28.5
18,CC(=O)N1CCC(NS(=O)(=O)c2cccnc2)CC1,69.3
19,Cc1ncsc1C(=O)NC1CCN(CCC#N)CC1,14.4
20,O=C([C@H]1C[C@H]2OCC[C@H]2N(CC2CC2)C1)N1CCCCO1,29.9
21,NC(=O)N1CCC2(CCN(Cc3ccccn3)C2=O)C1 (configuration not stated),24.5
22,CC(C)CNc1nc(C(=O)/N=c2\[nH]nc(C(C)(C)C)s2)cs1,11.5
23,Cc1ccc(NC2CCN(C(=O)c3ccsc3)CC2)nn1,31.8
24,N#Cc1c(C2CC2)cc(-c2ccc(F)c(F)c2)nc1N,-42.8
25,CC(C)c1nc(C2CCCN2C(=O)c2cc(Cl)c[nH]2)no1 (configuration not stated),6.09

row,Compound,INHIBITION [%]
1,CN(CCC(=O)N1CCCC(Cc2cccnc2)C1)Cc1cccnc1 (configuration not stated),38.2
2,O=C(NCCCn1ccnc1)NCC(c1ccco1)N1CCCCC1 (configuration not stated),-67.3
3,CCc1ncc2c(n1)CN(CC1CCCCO1)CC2 (configuration not stated),9.35
4,O=C([C@H]1COC[C@H]2CN(C3CCOCC3)C[C@H]21)N1CCC(F)CC1,-20.4
5,CCc1ccc(C(=O)O)cc1S(=O)(=O)Nc1ccc2c(c1)OCCO2,28
6,Cc1nnc(CN(Cc2cccc3c2OCO3)CC2CCCO2)n1C (configuration not stated),-31.5
7,O=C(c1ccncc1F)N1Cc2nc(CN3CCCCC3)oc2C1,51.2
8,Cc1cc(CCC(N)=O)cc(C2CCCN2Cc2ccnn2C)n1 (configuration not stated),-2.11
9,Cc1cc(NCC2CCCCC2)n2ncnc2n1,9.8
10,CN(C(=O)OC(C)(C)C)C1CCN(C(=O)c2ccc(Cl)o2)C1 (configuration not stated),-12.3
11,Cc1ccc(N2CCC3(CCN(C(=O)c4ccsc4)C3)CC2)nn1,36.4
12,COc1cc(F)ccc1-c1cnc(N)cn1,61.5
13,O=C1CCC2(CCCN(CCn3cc(Cl)cn3)C2)CN1C1CCCC1 (configuration not stated),31.5
14,Cc1ccc(CN2CC[C@H]3OCC[C@@]3(C(=O)N3CCCO3)C2)o1,0.618
15,Cc1cc(C[C@@H]2COC[C@H]2NCc2ccc(C(F)(F)F)cc2)on1,31.6
16,CN(c1ncc(S(N)(=O)=O)s1)C1CCc2ccccc21 (configuration not stated),36.5
17,CCN(Cc1ccc2c(c1)OCCO2)C(=O)NC(C)Cn1cccn1 (configuration not stated),45.7
18,CSc1ccccc1NC(=O)N1C[C@@H](N(C)C)[C@H](c2ccc(C)cc2)C1,-5.38
19,Cc1ccccc1C(CNc1ncnc2c1CCNC2)N(C)C (configuration not stated),-2.98
20,CNC(=O)NC(=O)CCN1CCOC(c2ccc(Br)cc2)C1 (configuration not stated),-65.1
21,CN(Cc1ccc(Cl)s1)C(=O)CN(C)C1CCc2ccccc21 (configuration not stated),82.5
22,OCC(O)CSCc1cc(Cl)ccc1Cl (configuration not stated),5.41

# From ChEMBL document CHEMBL4513216, “Probing the Open Global Health Chemical Diversity Library for Multistage-Active Starting Points for Next-Generation Antimalarials” (ACS Infect Dis, 2020)
